# Most compounds without a hit are left out; they make up all but 19% or so of the library.
# DT40 TDP1 no CPT = qHTS for Inhibitors of human tyrosyl-DNA phosphodiesterase 1 (TDP1): qHTS in cells in absence of CPT; DT40 Tdp1-/- hTDP1 cells, no CPT, ATP luminescence, 48 h; Potency, µM (highest dose often 46.2 µM), actives largely listed as inhibitors; hit rate 15% among 420,000; AID 686978, 2013; also: nearly all actives have a fitted effect of over 55% in size
#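 Camptothecin absent (DMSO only). Human TDP1-complemented DT40 knockout cells, 400 cells/well, 37 °C for minimum 48 hr; ATP measured via CellTiter-Glo, 30 min dark incubation, luminescence.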
# IL1B secr inh = inflammasome signaling inhibition, IL-1 beta readout | THP-1 LPS/ATP IL-1B secretion, AlphaLISA, 16 h; stronger effect = lower value | activity change, % at 57.5 µM | hit rate 4.7% among 360,000 | AID 743279; in the data active = activity change below about -50%; inconclusive = mostly about -30% to -49%
#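 Secreted IL-1B measured by AlphaLISA bead assay after 16 h compound exposure of THP-1 cells; compounds (final up to 57.5 uM) added 1 h before LPS (250 ng/mL) and ATP (1.25 mM) stimulation; lower signal means less secretion.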
# HT1080NT lethal = kills 2HG-producing HT-1080-NT fibrosarcoma cells; hit rate 1.6% among 360,000; Potency, µM (highest dose often 46.1 µM), hits mostly cytotoxic; HT-1080-NT fibrosarcoma viability, CellTiter-Glo ATP luminescence, 48 h;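 also: NT is the 2HG producing partner of a matched IDH1 knockdown line; nearly all actives have a fitted effect of over 55% in size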
#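 HT-1080-NT fibrosarcoma cells (2HG-overproducing), 750 cells/well in RPMI with 5% FBS, dosed after 2 h and incubated 48 h at 37C. CellTiter-Glo luminescence normalized to DMSO and no-cell wells; concentration-response curves fitted and classed.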
# DT40 TDP1 CPT = DT40-hTDP1 cell growth loss with CPT; Potency, µM (doses to about 46.2 µM), hits mostly inhibitors; hit rate 12% among 420,000; chicken DT40 Tdp1-/-;hTDP1 cells + 20 nM CPT, ATP luminescence, 48 h; also: nearly all actives have a fitted effect of over 55% in size
#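 Cell growth measured by CellTiter-Glo luminescence after a minimum 48 h, 37 C compound exposure with 20 nM CPT in Tdp1-knockout DT40 cells stably expressing hTDP1, seeded 400/well; qHTS titration format.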
# HT1080 IDH1KD tx = HT-1080 IDH1 knockdown cell toxicity (counter line); HT-1080 IDH1 knockdown viability, ATP luminescence, 48 h; Potency, µM (titrated, usually from 46.1 µM), most hits filed as cytotoxic; hit rate 2% among 360,000; AID 686971
#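 Luminescent ATP read-out (CellTiter-Glo, 10 min at room temperature) after 48 h compound exposure at 37 °C gave viability of IDH1-knockdown HT-1080 cells. Activity was normalised to DMSO and cell-free wells, then fitted as concentration-response curves.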
# Hits are given with their value; i = inactive; ? = inconclusive; nt = no result given; [ ] = dose if it differs, or a comment. Unless noted, calls follow the shape of the dose curve; as a rule, active = well fitted curve in the direction sought with a large enough effect; inconclusive = small, poorly fitted or top-dose-only effect, or another doubt; inactive = no such curve, though single readings can be large; an effect the other way counts as inactive or inconclusive.
SMILES,DT40 TDP1 no CPT,IL1B secr inh,HT1080NT lethal,DT40 TDP1 CPT,HT1080 IDH1KD tx
CC(C)=CCC/C(C)=C/CNC(=O)CC1C[C@H](C(=O)N2CCCCC2)[C@@]2(C)c3[nH]c4ccccc4c3CCN2C1=O (stereo partly specified),13µM,i,i,21µM,i
CCCC[C@@H]1CNC(=S)N1CCc1cccc2ccccc12,18.4µM,i,i,?,i
COc1ccc(CCNc2oc(COc3cccc(C)c3)nc2C#N)cc1OC,23µM,nt,nt,?,nt
O=S(=O)(Nc1ccc(C(F)(F)F)cc1)c1cnc[nH]1,23.1µM,i,i,18.4µM,i
CCOc1ccc(S(=O)(=O)N2CCOCC2)cc1NC(=O)C1=COCCO1,i,i,i,i,i
COc1ccc(Cl)cc1-c1cc(C(=O)NCc2ccccc2)[nH]n1,20.6µM,i,i,16.4µM,i
COc1cc(C2c3c(oc4ccc(C)cc4c3=O)C(=O)N2Cc2ccccc2)ccc1O (stereo unspecified),i,nt,nt,i,nt
O=C1OCC2=C1C(c1ccc(F)cc1)c1cc3c(cc1N2)OCCO3 (stereo unspecified),0.18µM,i,0.18µM,0.18µM,0.18µM
Cc1ccc(Cn2c(=N)n(CC(O)COc3ccccc3)c3ccccc32)cc1 (stereo unspecified),9.2µM,i,i,18.4µM,?
COc1cccc(CCC(=O)Nc2cccc(S(=O)(=O)N3CCCC3)c2)c1OC,?,i,i,?,i
O=C(NCC1CCCO1)c1ccc(NC(=O)c2ccc(Br)cc2)cc1 (stereo unspecified),?,nt,i,i,i
Cn1c(=O)oc2cc(S(=O)(=O)N3CCCC(C(=O)NCCN4CCOCC4)C3)ccc21 (stereo unspecified),i,i,i,i,i
C[C@@H](C(=O)NCc1ccccc1)[C@H]1C[C@]1(C)[C@H](NC(=O)OCc1ccccc1)c1ccccc1,?,i,i,?,i
O=C(O)c1ccc2nc(-c3ccco3)c(-c3ccco3)nc2c1,i,i,i,i,i
COc1cc(C(=O)NCCNc2nc3c(C)c(C)ccc3cc2C#N)cc(OC)c1OC,i,i,i,i,i
c1ccc(CSc2nnc(-c3ccco3)n2Cc2ccco2)cc1,23µM,i,i,?,i
Cc1sc2ncnc(SCC(=O)NC(=O)NCc3ccco3)c2c1C,i,i,i,i,i
C=CCN(c1ccc(F)cc1)S(=O)(=O)c1cc(C(=O)NC2CC2)ccc1Cl,21µM,i,i,21µM,i
O=C(N/N=C/c1cccs1)c1cc(-c2ccncc2)nc2ccccc12,0.58µM,i,i,0.58µM,i
CC(C)N(C(=S)Nc1cccc(C(F)(F)F)c1)C(C)c1ccccn1 (stereo unspecified),?,-91,i,i,i
OC(c1ccccc1)(c1ccccc1)C1CCN(CCCOc2ccc3c(c2)CCCC3)CC1,5.2µM,-115,15µM,4.1µM,13µM
CC(C)=CC(=O)Nc1ccc(S(=O)(=O)Nc2ccccn2)cc1,i,i,i,i,i
COc1ccc(N/C(N)=N/c2nc(C)cc(C)n2)c(OC)c1,12µM,-76,i,26µM,i
COc1ccc(OCC(=O)N2N=C(C)CC2(O)C(F)(F)F)cc1 (stereo unspecified),i,i,i,i,i
CN1CCN(C2=C(Cl)C(=O)N(c3cccc(Cl)c3)C2=O)CC1,i,i,i,i,i
SMILES,DT40 TDP1 no CPT,IL1B secr inh,HT1080NT lethal,DT40 TDP1 CPT,HT1080 IDH1KD tx
CC1=NN(C(=O)c2c(Br)c(C)nn2C)C(O)(C(F)(F)F)C1 (stereo unspecified),1.03µM,i,i,1.16µM,i
CCCCn1nnnc1C(CCc1ccccc1)N1CCN(C/C=C/c2ccccc2)CC1 (stereo unspecified),23µM,?,?,?,?
CC1(C(=O)NC2CCN(Cc3ccccc3)CC2)CCN1CCc1ccccc1 (stereo unspecified),?,i,i,29µM,i
O=C(Cc1ccccc1)NNc1c2ccccc2nc2ccccc12,?,i,i,21µM,i
CCn1c2ccccc2c2cc(NC(C)=O)ccc21,i,i,i,i,i
COc1ccc(CN(C(=S)Nc2ccccc2)C2CC(=O)N(c3ccc(F)cc3)C2=O)cc1 (stereo unspecified),?,i,?,?,?
Cc1ccc(Cn2c(O)c(N=NC(=S)Nc3ccccc3F)c3ccccc32)cc1,5.8µM,i,i,6.5µM,i
COCCCNC(=O)Cn1c(=O)n(CCCCCC(=O)NCc2ccc3c(c2)OCO3)c(=O)c2sccc21,i,i,i,i,i
Cc1onc(-c2ccccc2)c1NC(=O)N(CCC#N)Cc1ccccc1,i,nt,i,i,i
CCn1nc2cc(C(=O)NCC34CC5CC(CC(C5)C3)C4)ccc2c1OC,?,i,i,?,i
C#CCOCCOCCOCCNc1nc(N2CCN(C(=O)CCCCCCCCCCNC(=O)[C@@H](CCSC)n3cc(CCO)nn3)CC2)nc(N2CCN(C(=O)CCCCCCCCCCNC(=O)[C@H](CCC(=O)O)n3cc(CCCCCN)nn3)CC2)n1,i,-52.8,i,i,i
CCOC(=O)C1=CCC(c2ccc(C)cc2)N(S(=O)(=O)c2ccc(C)cc2)C1 (stereo unspecified),18.4µM,i,i,23.1µM,i
O=c1c(-c2ccnn2-c2cccc(Cl)c2)cnc2n1CCS2,i,i,i,i,i
CCc1ccccc1N(C(=O)c1snc(C(N)=O)c1N)C(C(=O)NCC1CCCO1)c1ccc(OC)c(OC)c1 (stereo unspecified),12µM,i,i,16µM,i
COc1ccc(N2CCN(CC(=O)NC(C)c3ccccc3)CC2)cc1 (stereo unspecified),i,i,i,i,i
CCOC(=O)C1=CCC(C(C)(C)C)N(S(=O)(=O)c2ccc(C)cc2)C1 (stereo unspecified),?,i,i,?,i
CCC1(c2ccccc2)NC(=O)N(CC(=O)NNC(=O)c2ccoc2C)C1=O (stereo unspecified),i,i,i,i,i
CC1CCN(c2nc3nonc3nc2Nc2ccc(F)cc2)CC1,?,-76,i,i,i
O=C(NC1CCCCC1)N1CCN(c2nc(-c3ccccc3)cs2)CC1,26µM,-64,i,?,?
Cc1cc2nc(-c3nnnn3-c3c(C)cccc3C)c(=O)[nH]c2cc1C,16µM,i,i,?,i
Cc1ccccc1OCCCn1c(CCNC(=O)C2CCCCC2)nc2ccccc21,16µM,nt,nt,13µM,nt
